# Experimental data taken from ChEMBL document CHEMBL1201862, “PubChem BioAssay data set” (2004).
# The whole screen tested about 400,000 compounds, of which about 2,100 (0.53%) were called active. Not shown: some 14% with an inconclusive outcome. The sample holds actives, similar compounds and a random draw of the others, so the mix is not that of the screen. How the calls were made is not given here.
# Target: Ataxin-2 (Homo sapiens) (UniProt Q99700)
# Test: qHTS for Inhibitors of ATXN expression.
# Format: functional
# Chain of Ataxin-2 (Homo sapiens) (Q99700 whole entry): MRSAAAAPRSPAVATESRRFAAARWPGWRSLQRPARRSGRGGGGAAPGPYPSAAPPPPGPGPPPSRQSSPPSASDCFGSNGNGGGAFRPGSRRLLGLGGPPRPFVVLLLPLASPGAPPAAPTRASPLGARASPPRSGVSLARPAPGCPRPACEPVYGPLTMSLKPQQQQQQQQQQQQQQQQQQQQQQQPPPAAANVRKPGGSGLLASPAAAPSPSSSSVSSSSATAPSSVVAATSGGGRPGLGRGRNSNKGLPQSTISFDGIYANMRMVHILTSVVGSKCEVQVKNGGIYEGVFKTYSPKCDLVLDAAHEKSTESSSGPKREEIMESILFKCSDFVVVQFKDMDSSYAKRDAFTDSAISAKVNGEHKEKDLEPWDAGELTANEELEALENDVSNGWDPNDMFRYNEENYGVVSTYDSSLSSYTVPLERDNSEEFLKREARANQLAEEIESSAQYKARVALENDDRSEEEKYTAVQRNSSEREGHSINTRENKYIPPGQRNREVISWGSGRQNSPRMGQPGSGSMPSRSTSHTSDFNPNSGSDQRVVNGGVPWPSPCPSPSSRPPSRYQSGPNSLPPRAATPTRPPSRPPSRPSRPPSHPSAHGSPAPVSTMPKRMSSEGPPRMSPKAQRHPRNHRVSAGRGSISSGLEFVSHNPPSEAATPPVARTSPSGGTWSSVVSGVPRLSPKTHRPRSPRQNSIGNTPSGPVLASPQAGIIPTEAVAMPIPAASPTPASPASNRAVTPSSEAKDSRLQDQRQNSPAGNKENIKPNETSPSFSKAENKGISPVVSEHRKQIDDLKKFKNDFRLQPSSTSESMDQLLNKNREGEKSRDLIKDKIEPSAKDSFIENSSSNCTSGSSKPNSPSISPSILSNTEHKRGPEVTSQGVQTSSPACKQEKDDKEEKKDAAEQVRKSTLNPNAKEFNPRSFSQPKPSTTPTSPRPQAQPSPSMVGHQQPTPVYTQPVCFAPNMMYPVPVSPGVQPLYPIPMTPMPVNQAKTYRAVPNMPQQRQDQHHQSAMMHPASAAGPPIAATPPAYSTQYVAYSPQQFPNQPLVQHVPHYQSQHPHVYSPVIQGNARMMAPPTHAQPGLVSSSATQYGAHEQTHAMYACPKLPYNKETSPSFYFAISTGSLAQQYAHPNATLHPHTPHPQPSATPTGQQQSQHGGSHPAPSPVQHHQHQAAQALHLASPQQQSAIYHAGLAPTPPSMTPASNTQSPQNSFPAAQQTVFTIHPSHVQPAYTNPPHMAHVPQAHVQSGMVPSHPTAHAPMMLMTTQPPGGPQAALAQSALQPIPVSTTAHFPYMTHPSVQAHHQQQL
row,Structure (SMILES),Potency
1,C[C@H](CO)N1C[C@H](C)[C@@H](CN(C)S(=O)(=O)c2ccc(F)cc2)Oc2c(NC(=O)Nc3ccc(C(F)(F)F)cc3)cccc2C1=O,35.5 µM (active)
2,CCOC(=O)c1c(NC(=O)C(NCCN(C)C)c2ccccc2)sc2c1CCCC2 (configuration not stated),39.8 µM (active)
3,CN(C(=O)COC(=O)c1nc(Cl)c(Cl)c(Cl)c1Cl)C1CCS(=O)(=O)C1 (configuration not stated),33.6 µM (active)
4,Cc1nn(C)c(C)c1N1C(=O)c2cccc3c(Br)ccc(c23)C1=O,inactive
5,COc1ccccc1Sc1ccccc1/C=N/NC(N)=O,39.8 µM (active)
6,CC(C)=CCC/C(C)=C/CNC(=O)C[C@H]1C[C@H](C(=O)N2CCOCC2)[C@@]2(CCC3CCCC3)c3[nH]c4cc(CCC(=O)N(C)C)ccc4c3CCN2C1=O,35.5 µM (active)
7,O=C(COC(=O)c1cc(O)nc2ccccc12)NCc1ccc(Cl)cc1,inactive
8,O=C(Nc1ccc2nc(-c3ccco3)c(-c3ccco3)nc2c1)NC1CC1,inactive
9,CCOc1ccc2nc(O)c(CN(Cc3ccco3)C(CC)c3nnnn3Cc3ccccc3)cc2c1 (configuration not stated),20 µM (active)
10,COc1ccc(C2C3=C(CCCC3=O)N(CC(=O)O)C3=C2C(=O)CCC3)cc1Br,inactive
11,CCS(=O)(=O)c1ccc2oc(SCC(=O)NCCc3ccccc3)nc2c1,inactive
12,COc1cc2c(cc1NC(=O)C(Cl)Cl)-c1ccc(NC(=O)C(Cl)Cl)cc1C2,16.8 µM (active)
13,COc1ccccc1-c1c(C#N)c(N)nc2c1CCC2,inactive
14,COc1ccc(COc2ncnc3ccc(Br)cc23)cc1F,inactive
15,Cc1nn(-c2ccccc2)c(Cl)c1C(=O)NNC(=O)c1ccncc1,inactive
16,CN(C)S(=O)(=O)c1ccc(-c2csc(N/N=C/c3ccc(O)cc3)n2)cc1,20 µM (active)
17,O=C(Nc1ccccc1N1CCOCC1)c1cc(Br)c(Br)s1,inactive
18,O=C1c2cccc3c(O)ccc(c23)C(=O)N1c1ccc(Cl)cc1,inactive
19,CCOC(=O)COc1cccc2c(=O)n(CC(=O)N3CCC(C)CC3)ccc12,inactive
20,CCOC1=C2CN(S(=O)(=O)c3ccc(C)cc3)[C@H](c3cccc4ccccc34)C[C@H]2C(C#N)(C#N)C(C#N)(C#N)C1,12.6 µM (active)
21,Cc1cccc2c3nc4ccccc4nc3n(C)c12,inactive
22,Cc1nc2c(ncn2-c2ccccc2)c(=O)n1NC(=O)CN1CCCC1,inactive
23,Cc1ccc(-c2nc(CS(=O)(=O)CC(=O)NCc3ccc4c(c3)OCO4)c(C)o2)cc1,inactive
24,CCSc1nnc(NC(=O)c2ccc3ccccc3n2)s1,35.5 µM (active)
25,Cc1cccc(-n2c(=O)c(C#N)cc3c(=O)n4ccccc4nc32)c1,inactive

row,Structure (SMILES),Potency
1,COc1c(OC)c2nc(O)cc3c4ccccc4n(c1=O)c23,inactive
2,O=C(Nc1ccc(-c2csc(Nc3cccc(C(F)(F)F)c3)n2)cc1)c1cccc(C(F)(F)F)c1,20 µM (active)
3,CCN(CC)C(=O)c1cccc(-c2csc(C(C)(O)c3ccc(OC)cc3)n2)c1 (configuration not stated),15.8 µM (active)
4,CN1C(=O)NC(NS(=O)(=O)c2ccc(N)cc2)(C(F)(F)F)C1=O (configuration not stated),inactive
5,COc1ccc(C(=O)NCCOc2ccccc2Cl)c(OC)c1OC,inactive
6,O=CNc1ccc2c3c(cccc13)-c1ccccc1-2,inactive
7,O=C(Nc1cccc(Cl)c1)Nc1nnc(-c2ccncc2)s1,12.6 µM (active)
8,O=C(CN1C(=O)/C(=C\c2ccccc2Cl)Oc2ccccc21)NCc1cccnc1,inactive
9,COC(=O)C1=CN(Cc2cccs2)C=C(C(=O)OC)C1c1ccc(OC)cc1OC,inactive
10,O=C(NCC(c1ccco1)N1CCCC1)c1cc(S(=O)(=O)N2CCOCC2)ccc1Cl (configuration not stated),inactive
11,CCCCOCCCNC(=O)C[C@@H]1C[C@@]2(C(=O)OC)CCCCC=C2N(Cc2cccc3ccccc23)C1=O,28.2 µM (active)
12,Cc1cc(NC(=O)CSc2nc(=O)cc(N)n2-c2ccc(C)c(C)c2)no1,inactive
13,CCc1nonc1NC(=O)COc1cc(C)c(Cl)c(C)c1,inactive
14,Cc1ccc(C(=O)CC(=O)c2ccccc2C)c(O)c1,inactive
15,N=c1n(CC(=O)c2ccc(Br)cc2)c2ccccc2n1Cc1ccccc1,31.6 µM (active)
16,CC(C)c1ccccc1NC(=O)Nc1nc(C(N)Cc2ccc(C(F)(F)F)cc2)cs1 (configuration not stated),35.5 µM (active)
17,COc1ccc2nc(-c3ccccc3)cc(C(=O)OCC(=O)N3CC(C)OC(C)C3)c2c1 (configuration not stated),inactive
18,COc1ccc(NC(=O)CSc2nc3ccc(Nc4nc(N5CCOCC5)nc(N5CCOCC5)n4)cc3s2)cc1,15.8 µM (active)
19,CCN(C(=O)COC(=O)c1ccc(OC)c(S(=O)(=O)N(C)Cc2ccccc2)c1)C1CCS(=O)(=O)C1 (configuration not stated),inactive
20,CN(C)S(=O)(=O)c1ccc(SCC(=O)Nc2cccc(S(=O)(=O)N3CCCC3)c2)nc1,inactive
21,Cc1csc(N=Nc2ccc(N(C)C)cc2)[n+]1[O-],14.1 µM (active)
22,CC(C)C[C@H](NC(=O)c1[nH]cnc1C(=O)N[C@H](C)c1ccccc1)C(=O)OC(C)(C)C,39.8 µM (active)
23,C/C(=N/OC(=O)C1CC1)c1cc(-c2ccc(Cl)cc2)no1,inactive
24,CCN(CC)C(=O)C1=C(C)N(Cc2ccc(C(C)(C)C)cc2)C(=O)C(CC(=O)NC(c2ccccc2)c2ccccc2)C1 (configuration not stated),28.2 µM (active)
25,Cc1ccc(NC(=O)CSc2nnc(-c3cc(C)on3)o2)cc1,inactive

row,Structure (SMILES),Potency
1,CN(C)S(=O)(=O)c1cccc(NC(=S)N/N=C/C2CC=CCC2)c1 (configuration not stated),inactive
2,NS(=O)(=O)c1ccc2nc(NC(=O)c3ccc(Br)o3)sc2c1,inactive
3,CCOc1ccc(S(=O)(=O)[N-]c2nc3ccccc3nc2-[n+]2ccc(NC(=O)c3ccccc3C)cc2)cc1,inactive
4,Fc1ccc(Br)cc1C1C=C(c2ccc(Br)cc2)Nc2nnnn21 (configuration not stated),inactive
5,CCOc1ccccc1NC(=O)CCS(=O)(=O)c1ccc(OC)cc1,inactive
6,CCSc1nnc(NC(=O)CN2C(=O)C3CC=CCC3C2=O)s1 (configuration not stated),inactive
7,CCC(=O)c1cc2c(C)cc(=O)oc2c(C)c1OC(C)=O,inactive
8,COc1cccc(NC(=O)N(Cc2cn(C)c3ccccc23)C2CCCCCC2)c1,39.8 µM (active)
9,Cc1[nH]c2ccccc2c1/C=C/C(=O)c1ccncc1,inactive
10,COc1cccc(/C=C2/SC(=S)N(CC(=O)NNC(=O)c3ccccc3OC)C2=O)c1,inactive
11,Oc1ccccc1/C=N/n1c(S)nnc1COc1ccccc1,inactive
12,N=C(N)NS(=O)(=O)c1ccc(NC(=S)NC(=O)Cc2ccc(Cl)cc2)cc1,inactive
13,Cc1cc(SCC(=O)Nc2cccnc2Cl)nc2ccccc12,inactive
14,COc1ccc(-c2cc(C(=O)NC3=NCCS3)c3ccccc3n2)cc1OC,inactive
15,CCOC(=O)c1cc2c(=O)n3ccccc3nc2n(Cc2ccco2)/c1=N\C(=O)c1cccc(C)c1,inactive
16,O=S(=O)(c1ccc(F)cc1)N(CC(O)Cn1c2ccccc2c2ccccc21)c1ccccc1 (configuration not stated),22.4 µM (active)
17,Cc1ccc(CCC(=O)Nc2ccc(Br)cc2)o1,inactive
18,NS(=O)(=O)c1ccc(CCN2C(=O)/C(=C\c3ccc(Cl)cc3)SC2=S)cc1,17.8 µM (active)
19,Cc1[nH]c(N=Nc2ccccc2)nc1N=Nc1ccccc1,20 µM (active)
20,O=C(CSc1nnc2ccccn12)Nc1ccc(S(=O)(=O)N2CCOCC2)cc1,inactive
21,CN1/C(=C\C(=O)c2cccc(S(=O)(=O)N3CCCCC3)c2)C(C)(C)c2ccccc21,inactive
22,O=[N+]([O-])c1ccc(C2=CSC3=NCCN23)cc1,inactive
23,COc1ccc2nc(NN=C3C(=O)CC(C)(C)CC3=O)sc2c1,33.6 µM (active)
24,COc1cc(C2CC(c3cccs3)=NN2C(=O)CCl)ccc1OC(F)F (configuration not stated),39.8 µM (active)
25,COCc1cc(=O)oc2cc(NS(=O)(=O)c3ccc(C)cc3)ccc12,inactive

row,Structure (SMILES),Potency
1,CC(=O)NC1C(=O)N(CCN2CCOCC2)c2ccc(C)cc21 (configuration not stated),inactive
2,Cc1cccc(C(=O)NCC(=O)N2CC=C(c3ccccc3)CC2)c1,inactive
3,Cc1occc1C(=O)N1CCC2(CCCN(Cc3ccc(F)c(F)c3)C2)C1 (configuration not stated),inactive
4,COc1ccc(OC)c(/C=C2/Sc3ccccc3C2=O)c1,inactive
5,O=c1oc2ccc(Br)cc2cc1S(=O)(=O)c1ccc(F)cc1,inactive
6,CCc1cc2ccc(OC)cc2nc1SCC(=O)N1CCN(C(=O)c2ccco2)CC1,25.1 µM (active)
7,CC(C)OCCCNC(=O)CN1C(=O)c2cccc3cccc1c23,inactive
8,O=C(CN1CCN(Cc2ccc(F)cc2)CC1)Nc1nc2ccccc2s1,inactive
9,O=S(=O)(NCc1csc(-c2cccs2)n1)c1cccc(C(F)(F)F)c1,inactive
10,CC/N=C1/S/C(=C/c2ccc(-c3ccc(F)cc3)o2)C(=O)N1CC,inactive
11,COc1ccccc1N1CCN(S(=O)(=O)c2ccc(-n3cnnn3)cc2)CC1,inactive
12,Nc1nnc(-c2cc3ccccc3oc2=O)s1,inactive
13,CCc1c(C)sc(NC(=O)c2cc(-c3cc(OC)ccc3OC)on2)c1C#N,22.4 µM (active)
14,CCOc1ccccc1NC(=O)Nc1ccc2nc(N3CCN(C)CC3)cc(C)c2c1,31.6 µM (active)
15,c1ccc(C2=NN(c3ccccc3)C(c3ccco3)C2)cc1 (configuration not stated),inactive
16,Cc1cccc(N=C(S)N2CCC(C(N)=O)(N3CCCCC3)CC2)c1C,inactive
17,O=C(OCC(=O)c1ccc[nH]1)c1cncc(Br)c1,inactive
18,Cc1nc2ccccc2nc1OCC(=O)Nc1ccc(F)cc1,inactive
19,Nc1c(C(=O)Nc2ccccc2F)sc2nc(-c3ccco3)ccc12,inactive
20,COC(=O)c1cn(C(=O)c2cc(C)cc(C)c2)c2ccccc12,inactive
21,Fc1ccc(-[n+]2nc(Nc3ccccc3)sc2-c2c(Cl)cccc2Cl)cc1,20 µM (active)
22,Clc1ccc(-c2nc3cnccn3c2NC2CCCC2)cc1,inactive
